# From PubChem BioAssay AID540356 (Broad Institute, 2011)
# Hit rate of the full screen: of about 2,500 compounds, about 360 (14%) were called active. Not all results are given here. A number with no mark means an inactive call.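 The calls were made as follows: active = signal-lowering compounds whose fitted half-maximal concentration AC50 is no higher than ten times their top tested concentration; inconclusive = flat curve with 30 to 70% inhibition, or poor fit; inactive = flat within 30%, signal increase, or AC50 above limit.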
# Test: HRP/luminol detection interference without ALR, dose response, artefact control for ALR inhibitor project, biochemical, luminescence, no ALR or DTT, cherry-pick (AID 540356)
# Conditions: HRP/H2O2 luminol luminescence counterscreen; series mostly up to 10 µM
row,SMILES,AC50
1,Cc1ccc(S(=O)(=O)Nc2cc(C)c(O)cc2C)cc1,inactive
2,CC(C)c1ccc(NC(=O)Cc2c(C(=O)O)n(C)c3ccccc23)cc1,inactive
3,CCN(CC)c1ccc(CNc2ccc3c(c2)ncn3CC)cc1,inactive
4,CC(C)=NNc1nc(-c2ccccc2)cs1,inactive
5,Cc1cc(C(=O)Nc2nnc(-c3ccccc3)s2)no1,inactive
6,O=C(Nc1ccc(Cl)c(Cl)c1)Nc1ccccc1C(=O)O,inactive
7,C/C(=C\c1ccc(N)cc1)c1nc2ccccc2[nH]1,6.64 µM (active)
8,O=C1NC(=O)/C(=C/c2cc3c(cc2Br)OCO3)S1,inactive
9,CC1CCC2C(C1)Nc1c(C(=O)O)cccc1C2(C)C (centres undefined),inactive
10,CC(NC(=O)c1ccccc1)C(=O)N/N=C/c1ccc(O)cc1 (centres undefined),inactive
11,CN(C)c1ccc(/C=N/Nc2ccc(-n3ccnc3)nn2)cc1,inactive
12,COc1ccccc1N1CCN(CCc2n[nH]c(=S)n2-c2ccccc2)CC1,inactive
13,O=C(O)c1cc(O)ccc1NC(=O)c1cccc2ccccc12,inactive
14,O=C(CCc1ccccc1)N1CCN(c2ccc(F)cc2)CC1,inactive
15,CN(C)c1ccc(NC(=O)CN2CCc3ccccc3C2)cc1,inactive
16,Nc1ccc2nc(-c3ccccc3)[nH]c2c1,9.02 µM (active)
17,CC(C)=NNc1nc(-c2ccc(N3C(=O)CCC3=O)cc2)cs1,6.32 µM (active)
18,Nc1ccc2nc(NC(=O)C3CCCCC3)sc2c1,inactive
19,Cc1cc(C(=O)N2CCCC(Nc3ccc(C(C)C)cc3)C2)nn1C (centres undefined),inactive
20,c1ccc(CNc2ncnc3sc4c(c23)CCCC4)nc1,inactive
21,CC(=O)NC(C)C(c1cccs1)N1CCN(c2ccccc2)CC1 (centres undefined),inactive
22,O=c1cc(-c2cccc([N+](=O)[O-])c2)[nH][nH]1,inactive
23,O=C(NN=C1CCC(=NNC(=O)c2cccnc2)CC1)c1cccnc1,8.24 µM (active)

row,SMILES,AC50
1,CCc1c(C)c2cc(Cl)c(O)c(CN3CCCCC3)c2oc1=O,inactive
2,Clc1ccc(-n2nnc(-c3nccs3)n2)cc1Cl,inactive
3,CC1(CCC(=O)N2CCCC(Nc3ccc(F)cc3)C2)CC1 (centres undefined),inactive
4,CN=c1scc(-c2ccccc2F)n1/N=C(\C)c1cccnc1,inactive
5,O=C(NCC(=O)N1CCN(c2ccccc2O)CC1)c1cccs1,inactive
6,Cc1ccsc1C=Nc1ccc(O)cc1,inactive
7,COc1ccc(-c2n[nH]c(=S)n2-c2ccc(C)cc2)cc1OC,inactive
8,COc1ccc(N2CCN(S(=O)(=O)c3cccc4cccnc34)CC2)cc1,inactive
9,O=C(O)c1ccccc1C(=O)Nc1ccc(-c2csc(-c3ccccc3)n2)cc1,inactive
10,CC(=O)Nc1ccc(S(=O)(=O)Nc2ccc(Nc3ccccc3)cc2)cc1,inactive
11,C=CCn1c(-c2ccc(N)cc2)nc2ccccc21,inactive
12,Oc1ccc(C2CNCCc3c2cc(O)c(O)c3Cl)cc1 (centres undefined),5.92 µM (active)
13,CCN(CC)c1ccc(/C=N/NC(=O)c2cccc(N3CCCC3=O)c2)cc1,inactive
14,Cc1ccc(Nc2c(-c3ccccc3O)nc3ncccn23)cc1,inactive
15,Oc1[nH]c2ccccc2c1C1=NCCCC1,inactive
16,O=C(NNc1cccc(Cl)c1)c1cccnc1Cl,6.88 µM (active)
17,O=C(Nc1nnc(-c2cccnc2)o1)c1cccc([N+](=O)[O-])c1,inactive
18,COc1ccc(C2NC(=O)CS2)cc1OC (centres undefined),inactive
19,CCN(CC)c1ccc(NC(=O)c2ccc(Br)o2)cc1,> 10 µM
20,O=Cc1ccc(O)c(O)c1,inactive
21,CN(C)S(=O)(=O)c1ccc(-c2cn3ccccc3n2)cc1,inactive
22,Nc1nc(-c2c[nH]c3ccccc23)cs1,inactive
23,CN(C)Cc1ccccc1Sc1ccc(O)cc1O,inactive

row,SMILES,AC50
1,Nc1ccc2nc[nH]c2c1,inactive
2,O=c1/c(=C/c2ccc(O)cc2)sc2n1CCCN=2,9.71 µM (active)
3,S=c1nccc(-c2cccs2)[nH]1,3.95 µM (active)
4,Nc1ncc(Br)cc1S(=O)(=O)NCCC(=O)N1CCN(c2ccccc2)CC1,inactive
5,O=C(NNc1nc2cc3c(cc2s1)OCO3)c1ccccc1,inactive
6,Cc1c(/C=N\NC(=O)c2ccc(F)cc2)cnn1C,inactive
7,Cc1ccc(NC(=O)CCC(=O)N/N=C/c2ccc(O)cc2)cc1,inactive
8,COC(=O)C1C(C(C)C)N(c2ccccc2)OC1(C)O (centres undefined),inactive
9,Oc1ccc(O)c(-c2cnns2)c1,5.54 µM (active)
10,COc1ccc(S(=O)(=O)N/N=C(/C)c2ccncc2)c(OC)c1,inactive
11,COc1ccc(C(=O)N2CCCC(Nc3ccc(C)c(C)c3)C2)cc1 (centres undefined),inactive
12,Cc1ccc(S(=O)(=O)NNC(=O)c2ccc3ccccc3n2)cc1,inactive
13,Oc1ccc(Br)cc1-c1cc(-c2ccco2)[nH]n1,inactive
14,Oc1ccc(-c2nc(-c3ccc(O)c(O)c3)cs2)cc1,6.17 µM (active)
15,Cc1cccc(N/N=C/c2ccc(O)c(O)c2O)c1,inactive
16,Nc1ccc(-c2nc3cc(N)ccc3s2)cc1,inactive
17,CC(=O)N1CCN=C1SCc1cccc(F)c1,inactive
18,COc1ccc(N=C2C(=O)Nc3ccccc32)cc1,inactive
19,Oc1ccccc1-c1n[nH]c(=S)n1Cc1ccco1,inactive
20,COc1ccc(N2CCN(C(=O)Cc3cccs3)CC2)cc1,inactive
21,CN(C)c1cccc(C(=O)NCc2ccccc2)c1,inactive
22,COc1ccc(CNc2cc(C)ccc2C)c(OC)c1OC,inactive
23,Cc1ccc(C(=O)NCCSc2snnc2C)cc1,inactive

row,SMILES,AC50
1,COC(=O)Nc1ccc(S(=O)(=O)N2CCC(C(=O)N(C)C3CCCCC3)CC2)cc1,inactive
2,Nc1ccc(N2CCN(C(=O)c3ccco3)CC2)cc1,inactive
3,Cc1cccc(C2CN(C)CCc3c2cc(O)c(O)c3Cl)c1 (centres undefined),8.78 µM (active)
4,Clc1nnc(N2CCCCC2)c2ccccc12,inactive
5,S=c1[nH]cc(-c2ccccc2)[nH]1,inactive
6,COc1cc(/C=N/n2c(C)n[nH]c2=S)ccc1OCc1ccccc1,inactive
7,O=c1ccc(-c2n[nH]c(=S)n2-c2ccc(F)c(Cl)c2)n[nH]1,inactive
8,Cc1cccnc1Nc1nc(-c2ccc(O)cc2O)cs1,inactive
9,COc1cccc(N2CCN(CC(=O)NC(C)c3ccccc3)CC2)c1 (centres undefined),inactive
10,COc1cc(C(=O)N/N=C/c2cccc(Oc3ccccc3)c2)ccc1O,inactive
11,CC(=O)Nc1ccc(N2C(=O)CSC2c2ccccc2[N+](=O)[O-])cc1 (centres undefined),inactive
12,Cc1ccc(O)c(NC(=O)CCCC(=O)O)c1,inactive
13,CC(C)Cc1nc2ccc(N)cc2[nH]1,inactive
14,COc1cc(/C=C/c2ccc(O)cc2)cc(OC)c1,inactive
15,Nn1c(Nc2ccccc2)nc2sc3c(c2c1=O)CCCC3,inactive
16,COc1cc(/C=N\NC(=O)c2ccc(-c3ccccc3)cc2)cc(OC)c1O,inactive
17,COc1cc(/C=N/NC(=O)CCN2CCCCC2)ccc1O,8.16 µM (active)
18,COc1ccc(/C=N/NC(=O)c2ccncc2)cc1CN1CCN(c2ccc(F)cc2)CC1,inactive
19,Cc1ccc(Sc2ccc(S(=O)(=O)Nc3ccc(C(=O)O)cc3)cc2)cc1C,inactive
20,Cc1cc(C)n2cc(CSc3nc4ccccc4[nH]3)nc2n1,inactive
21,CN(C)S(=O)(=O)c1cccc(-c2cn3cccnc3n2)c1,inactive
22,COc1ccc(-c2cn[nH]c2-c2ccc(OC)cc2O)cc1,inactive
23,CC[C@@H](C)[C@H](NC(=O)Cc1c(C)c2cc3c(C)coc3c(C)c2oc1=O)C(=O)O,inactive

row,SMILES,AC50
1,Cc1ccc(S(=O)(=O)N2CCN=C2SCc2cccnc2)cc1,inactive
2,COc1cc(-n2c(-c3ccccc3)n[nH]c2=S)c(OC)cc1Cl,inactive
3,COc1ccc(NCC(=O)N/N=C/C2CCCCC2)cc1,inactive
4,N#CC1=C(N)n2c(s/c(=C\c3cccs3)c2=O)=C(C#N)C1c1cccs1 (centres undefined),inactive
5,Cc1cc(C)n2nc(C(=O)N/N=C/c3ccc(O)cc3)nc2n1,inactive
6,COc1cc(/C=N/Nc2nc3ccccc3[nH]c2=O)ccc1O,inactive
7,Cc1nc(C)c(CC(=O)N/N=C/c2ccc(O)cc2)c(=O)[nH]1,inactive
8,COc1ccc(OC)c(N(CC(N)=O)S(=O)(=O)c2ccc(OC)c(OC)c2)c1,inactive
9,Cc1cc(C)c(S(=O)(=O)Nc2ccc(O)cc2)c(C)c1,9.93 µM (active)
10,CCN(CC)c1ccc(C(=O)N/N=C(\C)c2ccc(O)cc2)cc1,inactive
11,CC(C)(C)c1ccc(Oc2ccc(NC(=O)CCCC(=O)O)cn2)cc1,inactive
12,COc1ccc(N2CCC(CNC(=O)Nc3ccc(OC)cc3OC)C2)cc1 (centres undefined),inactive
13,Cc1cccc(N2CCN(C(=O)C3CCCN(S(=O)(=O)c4cnc[nH]4)C3)CC2C)c1 (centres undefined),inactive
14,Cc1ccc(S(=O)(=O)Nc2c(C(=O)O)[nH]c3ccccc23)c(C)c1,inactive
15,NNC(=O)c1cccc(COc2ccccc2Br)c1,inactive
16,CC(=O)c1ccc(S(=O)(=O)N2CCNC(=O)C2)cc1,inactive
17,COc1cccc(/C=N/NC(=O)NC2CCCCC2)c1O,inactive
18,CC(NC(=O)C(=O)N1CCCCC1)C(c1cccs1)N1CCN(c2ccc(F)cc2)CC1 (centres undefined),inactive
19,Cc1nc2ccc(-c3nc4ccc(N)cc4[nH]3)cc2[nH]1,4.68 µM (active)
20,COc1cc(/C=N/NC(=O)c2cc(-c3ccc4c(c3)OCO4)n[nH]2)ccc1O,inactive
21,CCCCCCCc1c(C#N)c(N)[nH]c(=S)c1C#N,inactive
22,Nc1ccc(CCc2ccc(N)cc2)cc1,inactive
